# Assay outcomes as filed in PubChem.
# Sfp PPTase inh = Sfp phosphopantetheinyl transferase inhibition; Q9F4F7; Biochemical Sfp PPTase activity, qHTS; Potency, µM, for the others: largest response in the series, negative = inhibition, usual class: inhibitors; 310,000 tested, 3.5% active;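 note: the enzyme is Sfp with the accession as filed and its product quenches rhodamine fluorescence; potency is the fitted concentration of half-maximal effect; 0% = enzyme reaction without inhibitor and -100% = no enzyme wells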
#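 Step 1, compound plus 15 nM Sfp-PPTase, 15 min, room temperature. Step 2, add rhodamine-CoA (5 uM) and BHQ-2-YbbR (12.5 uM). Step 3, read 525/598 nm fluorescence at 0 and 30 min.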
# PLK1 PBD inh = inhibitors of human PLK1 polo-box domain binding; 360,000 tested, 2.8% active; P53350; Potency, µM, for inactives: max response, negative = inhibition, actives largely listed as inhibitors; Plk1 PBD binding of FITC phosphopeptide, fluorescence polarization; note: potency is the fitted concentration of half-maximal effect; series mostly up to about 57 µM; nearly all actives have a fitted effect of over 65% in size
# Target sequence (P53350 whole entry, looked up, the tested form may be a part): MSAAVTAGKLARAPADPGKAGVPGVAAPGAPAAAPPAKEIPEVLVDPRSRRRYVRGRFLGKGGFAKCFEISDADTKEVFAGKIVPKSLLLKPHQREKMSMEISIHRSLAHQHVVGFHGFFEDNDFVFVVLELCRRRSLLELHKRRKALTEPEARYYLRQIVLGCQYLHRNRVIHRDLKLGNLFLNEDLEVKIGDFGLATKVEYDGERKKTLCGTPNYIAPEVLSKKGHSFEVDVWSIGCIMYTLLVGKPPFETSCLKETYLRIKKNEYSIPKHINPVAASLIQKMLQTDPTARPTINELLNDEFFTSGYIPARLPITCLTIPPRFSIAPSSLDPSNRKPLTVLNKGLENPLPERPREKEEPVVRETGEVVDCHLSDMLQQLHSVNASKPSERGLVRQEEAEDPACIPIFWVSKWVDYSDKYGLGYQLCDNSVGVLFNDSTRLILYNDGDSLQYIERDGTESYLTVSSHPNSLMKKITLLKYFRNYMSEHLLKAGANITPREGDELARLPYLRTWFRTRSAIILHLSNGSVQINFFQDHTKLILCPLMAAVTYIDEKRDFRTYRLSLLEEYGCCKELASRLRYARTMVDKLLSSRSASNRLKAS
# Mm-Cpn inhibitor = blocks the Methanococcus maripaludis chaperonin Mm-Cpn; purified Mm-Cpn ATPase, ADP Transcreener TR-FRET; Potency, µM (highest dose often 76.9 µM), for the others: at the highest dose activity, negative = inhibition, most hits filed as inhibitors; 330,000 tested, 0.031% active; note: potency is the fitted concentration of half-maximal effect; nearly all actives have a fitted effect of over 80% in size
#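 Purified archaeal Mm-CPN (25nM final) preincubated 10 min at 37degC with compound, then 10uM ATP for 30 min at 37degC; ADP measured by HTRF Transcreener TR-FRET; buffer 30 mM TRIS pH 7.4, 100mM KCl, 5mM MgCl2, 1mM DTT.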
# G9a block = blocks human histone lysine methyltransferase G9a. AID 504332. Q96KQ7. 350,000 tested, 8.8% active. G9a H3K9 monomethylation, AlphaScreen, 2 h. Potency, µM (titrated, usually from 102 µM), without a hit: top-dose activity, negative = inhibition, usual class: inhibitors; note: potency is the fitted concentration of half-maximal effect; nearly all actives have a fitted effect of over 75% in size
#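 Quantitative HTS format: methyltransferase activity on a biotin-tagged H3K9 peptide is measured by AlphaScreen, using a rabbit anti-monomethyl-H3K9 antibody with streptavidin donor and anti-IgG acceptor beads. Final levels are 20 nM enzyme, 500 nM peptide, 20 uM SAM; 2 h RT.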
# CCT modulator = cytosolic chaperonin activity modulation | purified chaperonin ATPase assay, HTRF ADP detection, 30 min | activity change, % (no concentration beside the values), hits read low | 360,000 tested, 0.3% active | AID 651819; in the data active = activity change below about -30%
#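 Nucleotide hydrolysis assay: TRiC at 20–40 nM final (set by batch activity) with 10 uM ATP, 30 min at 37 °C, in presence of 76 uM compound. Detection by competitive ADP HTRF, 30 min ambient.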
# VDR inhibitor = vitamin D3 receptor (human) inhibition. P11473. 400,000 tested, 0.93% active. AID 504847. Potency, µM, for the others: max response, negative = inhibition, hits mostly inhibitors. VDR-SRC2-3 peptide fluorescence polarization, 2 h; note: potency is the fitted concentration of half-maximal effect
#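 Measured by FP: displacement of SRC2-3 coactivator peptide from VDR by library compounds, following a two-hour ambient incubation.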
# The depositor's hits bear a star; ? = inconclusive; nt = no result given; [ ] = dose if it differs, or a comment. An excerpt weighted towards active compounds, which were near 10% of everything screened. Unless noted, calls come from the whole dose curve; as a rule, active = well fitted curve in the direction sought with a large enough effect; inconclusive = small, poorly fitted or top-dose-only effect, or another doubt; inactive = no such curve, though single readings can be large; an effect the other way counts as inactive or inconclusive. Unless noted, % is set by controls: 0 for no effect and ±100 for the full control effect.
SMILES,Sfp PPTase inh,PLK1 PBD inh,Mm-Cpn inhibitor,G9a block,CCT modulator,VDR inhibitor
N#Cc1ccccc1Cn1c(=O)n(-c2ccc(CC(=O)NCc3ccco3)cc2)c(=O)c2sccc21,-1.8%,-5.7%,-1.8%,-9.2%[59 µM],-3.9,-0.8%
Clc1ccccc1-c1nnc2sc(C3COc4ccccc4O3)nn12 (stereo not drawn),17.8µM*,?,-10.2%,?,-1.9,?
CCn1nc(NS(=O)(=O)c2ccc([N+](=O)[O-])cc2)c2cc3ccccc3nc21,14.1%,-20.8%,-0.5%,44.7µM*,0.1,-23.0%
CCOC(=O)CSc1nc2c(c(=O)[nH]c(=O)n2C)n1CCc1ccccc1,3.6%,0.6%,-1.1%,-1.0%,0.8,8.2%
Cn1c(=O)c2sccc2n2c(CCCC(=O)NCc3ccccc3)nnc12,nt,nt,nt,-1.7%[59 µM],nt,1.9%
COc1ccc2cc(/C=C/C(=O)N3CCN(CC(=O)N4CCCCCC4)CC3)ccc2c1,4.6%,-14.5%,0.4%,70.8µM*,-0.1,-2.3%
C/C(=N\NC(=O)c1ccccc1)c1cc2cc([N+](=O)[O-])ccc2oc1=O,13.3%,23.8µM*,-0.5%,47.9%[59 µM],-0.3,-2.6%
COc1cccc(C(=O)Nc2sc3c(c2C#N)CCN(C(C)=O)C3)c1,39.8µM*,23.8µM*,-2.4%,5.01µM*,-0.5,79.4µM*
O=C(C=Cc1ccco1)c1cc(Cl)ccc1O,nt,-13.8%,nt,nt,-0.5,?
Cc1cnc(C(=O)O)cn1,-29.8%,nt,nt,?,nt,2.2%
Cc1ccc(OCCOCCn2ccnc2)c(Br)c1,79.4µM*,-5.3%,1.1%,7.94µM*,-6.9,0.6%
CCOC(=O)C1=CC[C@@H](c2ccccc2)N(S(=O)(=O)c2ccc(C)cc2)[C@H]1C#N,nt,6.7µM*,nt,nt,0.3,nt
O=C1CCC(C(=O)NCc2cccnc2)N1 (stereo not drawn),11.5%,29.9µM*,-0.5%,?,-1.6,-17.9%
Cn1c(=O)c(=O)n(C)c2cc(N3CCOCC3)c(NS(=O)(=O)c3ccc(Br)cc3)cc21,44.7µM*,-10.3%,-28.1%,35.5µM*,-8.5,-3.4%
CC(C)C[C@H](NC(=O)c1ccc(NCc2cnc[nH]2)cc1-c1cccc2ccccc12)C(=O)O,12.1%,nt,nt,nt,nt,-0.5%
O=C(c1ccco1)N1CCN(Cc2ccc(F)cc2Cl)CC1,6.5%,-8.6%,-0.9%,-7.4%,-1.9,-12.6%
Cc1ccc(C)c(OCCC(=O)Nc2ccccc2C(=O)NC2CC2)c1,nt,-0.2%,1.1%,nt,-1.6,10.4%
Cn1c(SCC(=O)N2CCc3ccccc32)nc2cccnc21,10.5%,23.8µM*,-1.0%,-29.8%,-2.9,-25.4%
Cc1ccccc1Nc1c(-c2ccco2)nc2c(C)cccn12,nt,nt,nt,14.1µM*,nt,-7.9%
COc1ccc(/C=C(\C#N)C(=O)C(C)(C)n2cncn2)cc1,-6.1%,13.4µM*,-0.9%,3.7%[12.7 µM],1.2,5.2%
COc1cc(C2c3sc(=O)[nH]c3SC3C(=O)N(c4ccc(C)cc4)C(=O)C32)ccc1O (stereo not drawn),?,-11.1%,0.1%,?,0.9,-3.4%
Cn1c(O)c(N=NC(=O)C2COc3ccccc3O2)c2ccccc21 (stereo not drawn),-3.5%,26.7µM*,2.1%,1.2%[12.7 µM],-2.7,-21.3%
CCn1c(SCC(=O)N2CCOCC2)nc2oc3c(Cl)cc(Cl)cc3c(=O)c2c1=O,?,nt,1.1%,39.8µM*,nt,nt
O=C(N=Nc1ccc(NOC(=O)c2ccccc2Br)cc1)c1ccccc1O,79.4µM*,nt,2.4%,25.1µM*,nt,nt
Cc1ccc(C(=O)NCC(=O)OCc2cc(=O)n3ccsc3n2)cc1,nt,nt,nt,3.2%[59 µM],nt,21.5%
CCn1c(CN2CCCCC2)nc2cc(NC(=O)c3cc(OC)c(OC)c(OC)c3)ccc21,nt,nt,nt,4.7%[59 µM],nt,16.9%
CC(C)c1ccc(-c2nnc(N)s2)cc1,?,?,1.0%,44.7µM*,1.1,-1.2%
COC(=O)CC(NC(=S)NC(=O)c1ccccc1)c1ccc(Br)cc1 (stereo not drawn),3.3%,-6.1%,0.5%,39.8µM*,-1.0,-2.5%
CCOC(=O)c1sc(NC(=O)C2CCCO2)c(C(=O)OCC)c1C (stereo not drawn),11.5%,nt,-8.2%,-31.9%[12.7 µM],nt,nt
